Here are results for 27 molecules from PubChem BioAssay AID1492 (National Center for Advancing Translational Sciences (NCATS), 2009).

The structures appear in SMILES notation. Inconclusive results are not listed. A call without a number means that no potency is given here. Active and inactive are the calls of the source. The call rests on the fitted dose curve; in most records, active means well fitted inhibition curve with a large enough effect; inconclusive means small, poorly fitted or top-dose-only effect; inactive means flat fitted curve, though single readings scatter.

The test deals with Muscarinic acetylcholine receptor M1 (Rattus norvegicus) (UniProt P08482). In words: Counterscreen Concentration-Response Assay for Antagonists of the Neuropeptide S Receptor: Muscarinic Receptor Calcium Signal Transduction. The settings on record: CHO-M1 cells, carbachol-induced calcium fluorescence, FDSS; series mostly up to 20.2 µM. In a few lines: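 CHO cells stably expressing M1 receptor, calcium-dye loaded, pre-exposed to compound, then stimulated with carbachol (60 nM in stimulation reagent). Peak FDSS kinetic fluorescence over 180 s; AC50 from Hill fit.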
For the molecule `CCC(C)n1c(=O)c(C(=O)Nc2ccccc2S(N)(=O)=O)c(O)c2ccccc21` (configuration not stated), the Potency result is “inactive”. Consider `Cn1c(COc2ccccc2)nnc1SCc1cc(=O)[nH]c2ccccc12`, for which the Potency result was “inactive”. For the molecule `COc1ccc(/C=C2\CCCC3C2=NN(C(=O)c2ccco2)C3c2ccc(OC)c(OC)c2)cc1OC` (configuration not stated), the Potency entry was “inactive”. The entry for `O=c1cc(CNCCCO)c2ccccc2[nH]1` is “inactive”; for `O=[N+]([O-])c1cc2c(cc1/C=N/n1c(-c3ccccc3)n[nH]c1=S)OCO2` it is “inactive”. Take `O=C(Nc1nccs1)C1CCCN1S(=O)(=O)c1ccc(Cl)cc1` (configuration not stated): the Potency result was “inactive”. For `Cn1c(C(=O)NCCN2CCc3ccccc3C2)cc2c(=O)[nH]c3ccccc3c21`, the Potency result was “inactive”.

For the molecule `CN(Cc1cc(=O)[nH]c2ccccc12)C(=O)c1ccccc1`, the Potency result was “inactive”. As to `CN(CC(=O)NCc1ccc(F)cc1)S(=O)(=O)c1cccc2nsnc12`, the Potency entry was “inactive”. Regarding `C(=C\c1ccccc1)/C=N/N1CCN(c2ccccn2)CC1`, the Potency entry was “inactive”. Regarding `CCN(CC)S(=O)(=O)c1ccc2c(c1)nc(SC(C)C(N)=O)n2-c1ccc(OC)cc1` (configuration not stated), the Potency result is “inactive”. Turning to `O=C(CSC1=NCCS1)Nc1ccnc2ccccc12`, the Potency entry is “inactive”.

Consider `Cc1cc(OCC(=O)c2ccc(Br)cc2)ccc1N1C(=O)CCC1=O`, for which the Potency entry was “inactive”. With `O=C(NCCCN1CCOCC1)c1cc2c(=O)[nH]c3ccccc3c2s1` the entry was “inactive”; with `c1cncc(-c2nc(-c3ccco3)cs2)c1`, “inactive”; with `CCC(C)(C)NC(=O)Cc1ccc(C)cc1`, “inactive”. Consider `O=C1CC(NCc2ccncc2)C(=O)N1c1ccccc1` (configuration not stated), for which the Potency entry was “inactive”.

Regarding `CC(=O)c1cc(NC(=O)c2ccccc2)c(=O)oc1/C=C/N(C)C`, the Potency result is “inactive”.

Take `Cc1ccc(-c2ccc(/C=C3\C(=O)ON=C3c3ccccc3)o2)c([N+](=O)[O-])c1`: the Potency was 3.98 µM (active). With `Cc1ccc(/C=C2\SC(=S)N(CC(=O)Nc3ncc(Cc4ccccc4Cl)s3)C2=O)cc1`, the Potency entry is “inactive”. For `Cc1cccnc1NC(=O)c1c(O)c2cccc3c2n(c1=O)CCC3`, the Potency entry is “inactive”. Take `O=C(N1CCOCC1)C1(c2ccc(Cl)cc2)CCCC1`: the Potency entry is “inactive”.

`CC1CCN(S(=O)(=O)c2ccc(C(=O)Nc3sccc3C(N)=O)cc2)CC1`: the Potency result is “inactive”.

`COc1ccc(N(CC(=O)Nc2cccc(SC)c2)S(C)(=O)=O)cc1Cl`: the Potency entry is “inactive”. For the molecule `C=CCn1c(SCCN2C(=O)c3ccccc3C2=O)nc2scc(-c3ccccc3)c2c1=O`, the Potency result is “inactive”. For `COc1ccc(C2c3c(ncn(CCN4CCOCC4)c3=N)Oc3ccc4ccccc4c32)cc1OC` (configuration not stated), the Potency entry was “inactive”. As for `Cc1nn(C(=O)c2cccs2)c(N)c1-c1ccccc1`, the Potency entry is “inactive”.
